The panel holds about 83,000 compounds, 20% with a hit somewhere; the sample as a whole holds those more often.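 48-hour exposure, single concentration, 96-well plates; percent growth endpoint where 0 means no net growth. Active: below 10.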 A number with no mark means an inactive call. The source made the active and inactive calls.
Legend:
Experiment in all cases: NCI-60 one-dose screen, 48 h (100 = growth as untreated, 0 = no growth, -100 = all killed)
Settings in all cases: 10 µM unless noted
[1] = system: BT-549 breast
[2] = system: MDA-MB-435 melanoma
[3] = system: SW-620 colon
[4] = system: MCF7 breast
[5] = system: HCT-116 colon
[6] = system: HCC-2998 colon
[7] = system: KM12 colon
[8] = system: T-47D breast

SMILES: COc1ccc(-c2cnoc2-c2cc(OC)c3c(c2)OCCO3)cc1
- growth [1]: 3.85% (active)
- growth [2]: -27.9% (active)
- growth [3]: 19.5%
- growth [4]: 12.4%
- growth [5]: -12.3% (active)
- growth [6]: 8.32% (active)
- growth [7]: 3.62% (active)

SMILES: Cn1c2ccccc2c2c3[nH]c(=O)[nH]c(=O)c3c3c4ccccc4n(C)c3c21
- growth [8]: 42.5%
- growth [1]: 39.7%
- growth [2]: 36.5%
- growth [3]: 33.1%
- growth [4]: 32.9%
- growth [7]: 24.2%

SMILES: O=C(/C=C/c1cc2ccccc2[nH]c1=O)/C=C/c1cc2ccccc2[nH]c1=O
- growth [8]: 15.2%
- growth [1]: -45.5% (active)
- growth [2]: -41.6% (active)
- growth [3]: -39.5% (active)
- growth [4]: -42.3% (active)
- growth [6]: -88.9% (active)
- growth [7]: -83.7% (active)

SMILES: O=C1C=CC(Nc2ccccc2[N+](=O)[O-])C1Nc1ccccc1[N+](=O)[O-] (centres undefined)
- growth [1]: -58.7% (active)
- growth [2]: 8.78% (active)
- growth [3]: -71.6% (active)
- growth [4]: -77.3% (active)
- growth [5]: -89.5% (active)
- growth [6]: 6.76% (active)
- growth [7]: 58.3%

SMILES: C=CCSc1nnc(-c2ccc(C(C)(C)C)cc2)n1-c1cccc(C(F)(F)F)c1
- growth [1]: 19.3%
- growth [2]: 52.5%
- growth [3]: 46.2%
- growth [4]: 12.1%
- growth [5]: 13.3%
- growth [6]: 51.1%
- growth [7]: 27.1%

SMILES: CCN(CC)c1ccc(/C=C/C2=[N+](C)c3ccccc3C2(C)C)cc1
- growth [8]: 14%
- growth [1]: 0.697% (active)
- growth [2]: -1.89% (active)
- growth [3]: 15.4%
- growth [4]: 4.72% (active)
- growth [7]: -28% (active)

SMILES: COc1ccc(C(=O)c2sc3nc4c(c(C(F)(F)F)c3c2N)CN(C(C)=O)CC4)cc1OC
- growth [1]: 99.6%
- growth [2]: 99.7%
- growth [3]: 100%
- growth [4]: 83.4%
- growth [5]: 89.3%
- growth [6]: 94.9%
- growth [7]: 97.6%

SMILES: CN1Cc2c(cc(CN3CCCCC3)n2C)C(c2ccc(Br)cc2)C1 (centres undefined)
- growth [1]: 83.1%
- growth [2]: 65.5%
- growth [3]: 90.8%
- growth [4]: 71.8%
- growth [5]: 61.8%
- growth [6]: 84.2%
- growth [7]: 94.5%

SMILES: CC[C@H](CO)Nc1nc(NCc2ccccc2)n2ncc(C(C)C)c2n1
- growth [8]: 28.3%
- growth [1]: -28.1% (active)
- growth [2]: 11.3%
- growth [3]: 1.96% (active)
- growth [4]: 2.6% (active)
- growth [6]: -27.9% (active)
- growth [7]: 1.41% (active)

SMILES: O=C(Nc1cccc2[nH]c(C(F)(F)F)nc12)c1ccc(Br)cc1F
- growth [1]: 19.4%
- growth [2]: 26.9%
- growth [3]: 41.6%
- growth [4]: 27.1%
- growth [6]: 48.3%
- growth [7]: 27%

SMILES: C=C(CN1CCN(c2cccc(C(F)(F)F)n2)CC1)c1ccc(C(=O)Nc2ccccc2N)cc1
- growth [1]: 22.8%
- growth [2]: -9.74% (active)
- growth [3]: 55.2%
- growth [4]: 1.51% (active)
- growth [5]: 15.5%
- growth [6]: -41% (active)
- growth [7]: -3.75% (active)

SMILES: CC1=C(NCCN2CCCC2)C(=O)c2c(OCc3ccc(F)c(Cl)c3)cccc2C1=O
- growth [8]: 62.7%
- growth [2]: 40%
- growth [3]: 78.8%
- growth [4]: 41.3%
- growth [6]: 80.7%
- growth [7]: 79.7%

SMILES: COc1ccc(CNc2nccnn2)cc1
- growth [8]: 105%
- growth [1]: 114%
- growth [2]: 102%
- growth [3]: 104%
- growth [4]: 99.4%
- growth [6]: 98.7%
- growth [7]: 99.3%

SMILES: O=C1/C(=C/c2ccccc2)CN(CCC(=O)N2C/C(=C\c3ccccc3)C(=O)/C(=C/c3ccccc3)C2)C/C1=C\c1ccccc1
- growth [8]: 26.6%
- growth [1]: 56.3%
- growth [2]: -40.7% (active)
- growth [3]: 7.07% (active)
- growth [4]: -2.24% (active)
- growth [7]: 10.1%

SMILES: CCCCN(CCCC)CCC(C)(O)c1cc2ccccc2c2ccccc12 (centres undefined)
- growth [8]: 109%
- growth [1]: 121%
- growth [2]: 83.9%
- growth [3]: 69.5%
- growth [4]: 96.5%
- growth [6]: 80.3%
- growth [7]: 83.8%

SMILES: N#Cc1ccc(NC(=O)Nc2ccc(Cc3ccc(NC(=O)Nc4ccc(C#N)cc4)cc3)cc2)cc1
- growth [1]: 20.7%
- growth [2]: 7.5% (active)
- growth [3]: 34%
- growth [4]: 6.82% (active)
- growth [5]: 18.8%
- growth [6]: 40.1%
- growth [7]: 18.7%

SMILES: COc1ccc2nc3cc(Cl)ccc3c(N3CCN(c4nccc(Nc5ccc(Cl)cc5)n4)CC3)c2c1
- growth [8]: 32.2%
- growth [2]: 78.7%
- growth [3]: 73.7%
- growth [4]: 41.6%
- growth [5]: 12%
- growth [6]: 92.3%
- growth [7]: 62.3%

SMILES: Cc1cc(OCc2ccc(C(F)(F)F)cc2)c2c(c1)C(=O)C=C(NCCN1CCCC1)C2=O
- growth [8]: 42.8%
- growth [2]: -23.5% (active)
- growth [3]: 74.7%
- growth [4]: 31%
- growth [5]: 19.6%
- growth [6]: 15.2%
- growth [7]: 79.1%

SMILES: O=C1C[C@H](N2C(=O)c3ccccc3S2(=O)=O)C2CO[C@@H]1O2
- growth [8]: 54.1%
- growth [2]: 95.7%
- growth [3]: 56.1%
- growth [4]: 23.1%
- growth [5]: 42.7%
- growth [6]: 99.3%
- growth [7]: 102%

SMILES: COc1ncc(-c2ccc3ncnc(Nc4cccc(Cl)c4)c3c2)cc1NS(C)(=O)=O
- growth [8]: -6.68% (active)
- growth [1]: 25.3%
- growth [2]: 41.9%
- growth [3]: 50.2%
- growth [4]: 7.7% (active)
- growth [6]: 56.8%
- growth [7]: 55.3%

SMILES: Oc1c(Cl)cc(Cl)cc1CNc1nccnn1
- growth [8]: 105%
- growth [1]: 105%
- growth [2]: 99.3%
- growth [3]: 102%
- growth [4]: 99.2%
- growth [6]: 98.6%
- growth [7]: 93.1%

SMILES: CN1CCN(Cc2ccc(NC(=O)c3cncc(C#Cc4c(N)ncc5ccc(C#N)cc45)c3)cc2C(F)(F)F)CC1
- growth [8]: 65%
- growth [1]: 92.3%
- growth [2]: -93.8% (active)
- growth [3]: -69.2% (active)
- growth [4]: -69.7% (active)
- growth [6]: 78.5%
- growth [7]: -41.8% (active)

SMILES: Cc1cc(-c2nc3ccccc3s2)ccc1NC(=O)COc1ccc(Cl)cc1
- growth [8]: 18.9%
- growth [1]: 105%
- growth [2]: 113%
- growth [3]: 106%
- growth [4]: 17.5%
- growth [6]: 91.8%
- growth [7]: 118%

SMILES: NC(CC(=O)O)C(=O)OCc1ccccc1 (centres undefined)
- growth [8]: 83.8%
- growth [1]: 108%
- growth [2]: 86.3%
- growth [3]: 107%
- growth [4]: 104%
- growth [6]: 104%
- growth [7]: 106%

SMILES: CCOc1ccc(Nc2nc(-c3c(C)nc4ncccn34)cs2)cc1
- growth [1]: 20.6%
- growth [2]: -41% (active)
- growth [3]: 24.6%
- growth [4]: 15%
- growth [5]: 2.95% (active)
- growth [6]: 23.4%
- growth [7]: 6.58% (active)

SMILES: Cc1ccc(Nc2nc(N)nc(Nc3ccc4ccccc4c3)n2)cc1
- growth [8]: 36.2%
- growth [1]: 48.1%
- growth [2]: 16.6%
- growth [3]: 23.5%
- growth [4]: 29.6%
- growth [7]: 25.1%

SMILES: CC(=O)N1CC(Nc2ccc(OC(F)(F)F)cc2)=CC1=O
- growth [8]: 26.2%
- growth [2]: -27.2% (active)
- growth [3]: 27.8%
- growth [4]: 11.8%
- growth [5]: 39.2%
- growth [6]: 60.2%
- growth [7]: 23.3%

SMILES: COc1ccccc1-c1ccc2c(N)c(C(=O)c3ccc4c(c3)OCO4)sc2n1
- growth [1]: 71.4%
- growth [2]: 2.68% (active)
- growth [3]: 42.2%
- growth [4]: 36.3%
- growth [5]: 42.4%
- growth [6]: 71.4%
- growth [7]: 53.8%

SMILES: CCN(C(=O)CN1CCN(c2cc3c(cc2F)c(=O)c(C(=O)O)cn3CC)CC1)c1nc(-c2ccccc2)cs1
- growth [8]: 11.9%
- growth [1]: 3.3% (active)
- growth [2]: -13.9% (active)
- growth [3]: 13.9%
- growth [4]: 7.6% (active)
- growth [6]: 19.6%
- growth [7]: 12.7%

SMILES: CC1=C(NCCN2CCCC2)C(=O)c2c(OCc3ccc(C(F)(F)F)cc3)cccc2C1=O
- growth [8]: 73.6%
- growth [2]: 70.9%
- growth [3]: 83.5%
- growth [4]: 59.9%
- growth [5]: 33.9%
- growth [6]: 107%
- growth [7]: 85%
